Source: PubChem BioAssay
GSIS activator = GLuc luminescence reporter in INS-1E cells, primary screen for activators of glucose-dependent secretion of insulin. INS-1E GLuc reporter insulin secretion, 2-3 h. activation, % at 16.6 µM. 0.61% of 370,000 active. AID 743287;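 active = lowest replicate activation of at least 40%, so every replicate reaches that level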;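 also: 0% = median of neutral control wells and 100% = median of IBMX positive control wells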
PGC1a acetyl inh = PGC1a acetylation modulation, inhibitor mode. U2OS PGC1a acetylation, AlphaScreen anti-acetyl-lysine; with virally co-expressed GCN5 acetyltransferase. inhibition, % at 15.6 µM. 0.17% of 350,000 active. AID 651687;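 active = every replicate shows inhibition of at least 40%; inconclusive = mean inhibition at least 40% but some replicate below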;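 also: 0% = neutral control wells and 100% = positive control wells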
CaV13 FRET inh = Primary screen for inhibitors of IQ motif and Ca2+-dependent inactivation inhibitor domain binding in CACNA1D, Förster resonance energy transfer in living cells, …; HEK cells, CFP/YFP FRET ICDI-IQ, plate reader, 10 min; percent FRET-ratio fall versus neutral wells; inhibition, % at 12.3 µM; 0.098% of 340,000 active; AID 743397;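 active = mean replicate inhibition of at least 30% and at least 1% of replicates passing that level; inconclusive = only one of the two criteria is met; inactive = neither criterion is met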;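 also: 0% = median of the neutral control wells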
Ecoli rRNA inh = inhibits bacterial ribosomal RNA function over humanized ribosomes | E. coli WT GFP vs humanized-ribosome RFP mutants, fluorescence, 24 h; hits give low values; DMSO median 0, no signal -100 | GFP signal change (wild-type ribosome), % (no concentration beside the values) | 1.6% of 350,000 active;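 active = significant combined selectivity score with lowered wild-type GFP, culture density cut under 30%, mutant RFP and density less affected; inactive = any of these conditions unmet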
DENV2 CPE = DENV2-induced cell death inhibition; DENV2-infected cells, cytopathic effect rescue, plate reader; CPE inhibition, % at 9.99 µM; 1.7% of 350,000 active; AID 651640; in the data active = CPE inhibition above about 20%, passing the limit was not always enough; inconclusive = no clear call, values can overlap the other calls; tested in BHK-21 cells;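 also: 0% = median of neutral control wells and 100% = median of positive control wells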
ERAP1 HTS inh = inhibitors of human ERAP1 aminopeptidase. inhibition, % at 10.7 µM. 0.15% of 340,000 active. Q9NZ08. AID 652197. recombinant ERAP1, Leu-AMC fluorescence, 60 min;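 active = mean replicate inhibition of at least 30%, or all replicates individually reaching that 30% level; inactive = mean below 30% and not every replicate reaching it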;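 also: 0% = neutral control wells and 100% = L-leucinethiol positive control wells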
Target sequence (Q9NZ08 whole entry, looked up): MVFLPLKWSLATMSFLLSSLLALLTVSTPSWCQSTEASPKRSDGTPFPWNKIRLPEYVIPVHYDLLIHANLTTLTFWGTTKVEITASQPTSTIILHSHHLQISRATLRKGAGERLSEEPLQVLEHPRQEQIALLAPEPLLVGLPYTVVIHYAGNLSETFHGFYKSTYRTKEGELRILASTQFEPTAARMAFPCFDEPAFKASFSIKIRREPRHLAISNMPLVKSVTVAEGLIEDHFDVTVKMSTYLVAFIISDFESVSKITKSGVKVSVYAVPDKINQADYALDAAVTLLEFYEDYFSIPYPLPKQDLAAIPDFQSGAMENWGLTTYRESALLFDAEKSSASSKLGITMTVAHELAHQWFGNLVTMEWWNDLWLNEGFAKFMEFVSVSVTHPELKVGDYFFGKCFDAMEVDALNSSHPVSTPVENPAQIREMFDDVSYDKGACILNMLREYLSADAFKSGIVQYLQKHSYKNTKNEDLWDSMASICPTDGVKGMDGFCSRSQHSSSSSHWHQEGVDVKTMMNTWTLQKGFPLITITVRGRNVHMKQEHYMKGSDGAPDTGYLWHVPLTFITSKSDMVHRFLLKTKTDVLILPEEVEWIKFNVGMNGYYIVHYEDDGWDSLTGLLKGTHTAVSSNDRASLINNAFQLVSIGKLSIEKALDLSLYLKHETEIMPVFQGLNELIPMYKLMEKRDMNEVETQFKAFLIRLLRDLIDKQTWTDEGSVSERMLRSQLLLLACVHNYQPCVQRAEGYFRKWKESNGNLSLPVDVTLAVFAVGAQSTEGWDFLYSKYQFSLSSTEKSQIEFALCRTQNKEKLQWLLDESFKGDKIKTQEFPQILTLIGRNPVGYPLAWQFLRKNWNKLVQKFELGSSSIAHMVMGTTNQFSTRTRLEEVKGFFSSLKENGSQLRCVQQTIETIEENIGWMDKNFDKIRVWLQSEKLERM
Numbers without * were called inactive; ? = inconclusive; · = no result shown. In the library only some 3.2% were active in any assay of this set; here they are far more common.

SMILES	GSIS activator	PGC1a acetyl inh	CaV13 FRET inh	Ecoli rRNA inh	DENV2 CPE	ERAP1 HTS inh
CCN(CC)S(=O)(=O)c1ccc(N2CCCCC2)c(NC(=O)/C(C#N)=C/c2ccc(OC)cc2)c1	-25	1	-3	·	·	·
C[C@@H]1CN([C@H](C)CO)C(=O)c2cc(N(C)C)ccc2O[C@@H]1CN(C)S(=O)(=O)c1ccccc1	18	-2	·	2	-1	0
C[C@@H]1CN([C@@H](C)CO)C(=O)c2cc(NS(=O)(=O)c3ccccc3)ccc2O[C@@H](C)CCCCO[C@@H]1CN(C)C(=O)Nc1ccc(C(F)(F)F)cc1	11	-8	·	2	-13	-3
Cc1ccc(NS(=O)(=O)c2ccc(-c3csc(C)n3)s2)c(C)c1	-20	·	-5	-38*	-1	2
C[C@H]1CN([C@@H](C)CO)C(=O)c2cccc(NS(=O)(=O)c3ccc(Cl)cc3)c2O[C@@H]1CN(C)C(=O)Nc1ccc(C(F)(F)F)cc1	-14	0	·	-5	5	·
C/C=C/c1ccc(C2[C@@H]3CN(S(=O)(=O)c4ccccc4)C[C@H]2N3)cc1 (stereo not given in full)	10	-20	·	6	8	3
CCOc1nc(Nc2ccccc2F)nc(OCC)n1	62*	·	0	-1	-2	-4
COC(=O)C1=C(C)N(C)C(=S)N(C)C1c1cccc(Br)c1 (stereo not given)	-22	-16	-3	-34*	·	0
Cc1ccc(/C=N/n2c(-c3cccnc3)n[nH]c2=S)s1	40*	·	-5	·	·	·
COc1ccc(C)cc1NC(=O)c1ccc(CN2CCN(c3ccccc3)CC2)cc1	-16	·	-5	·	·	·
CC=Cc1ccc2n(c1=O)C[C@H]1[C@H](CO)[C@@H](C(=O)NCC)[C@@H]2N1Cc1cccc(Cl)c1 (mixture of isomers)	-8	·	·	1	0	-7
COc1ccc(C2CNC(=O)C2)cc1OC1CCCC1 (stereo not given)	45*	1	-5	1	18	-5
Cc1cccc(Nc2nc(N)c(C#N)c(CC#N)c2C#N)c1	84*	·	-6	·	·	·
CO[C@H](CN(C)S(=O)(=O)c1ccc(F)cc1)[C@@H](C)CN([C@H](C)CO)S(=O)(=O)c1cccc(Cl)c1	-8	-2	·	0	7	-3
COc1ccc(S(=O)(=O)N(C)C[C@@H]2Oc3cc(C#CC4CC4)ccc3S(=O)(=O)N([C@H](C)CO)C[C@H]2C)cc1	-1	-59	·	1	11	4
O=C(Nc1ccccc1Cl)N1C[C@H]2[C@@H](c3ccccc31)[C@H](CO)N2Cc1ccccc1	1	-12	·	-23*	-7	3
CCCNC(=O)C[C@@H]1CC[C@H]2[C@H](COc3ccc(NC(=O)c4cscn4)cc3C(=O)N2C)O1	4	4	·	-1	·	·
Cc1c(CCC(=O)NCCCN2CCCC2=O)c(=O)oc2c(C)c(O)ccc12	9	-3	·	·	?	·
O=C1CNC[C@H]2[C@H](c3ccc(-c4ccccc4F)cc3)[C@@H](CO)N12	22	14	·	3	37*	4
CCn1nc(C)c(/C=C/C(=O)Nc2ccc(C)cc2C)c1C	11	·	-5	-18	89*	1
O=C(CN1CCOCC1)N1CCCCN2[C@@H](CO)[C@H](c3ccc(C#Cc4ccccc4F)cc3)[C@@H]2C1	-2	-8	·	5	·	·
COc1cc(/C=C(/C(=O)O)c2ccc(-c3ccccc3)cc2)cc(OC)c1OC	10	-5	-4	-9	-2	9
CCC(=O)Nc1cc(C(C)(C)C)ccc1C(C)=O	67*	·	-5	·	·	·
CN(C)C(=O)C[C@H]1C[C@@H]2c3cc(NC(=O)NC4CCCCC4)ccc3O[C@@H]2[C@H](CO)O1	1	-4	·	1	-8	-1
COc1ccc(NC(=O)N(C)C[C@H]2Oc3c(NC(=O)CCCCCC(=O)Nc4ccccc4N)cccc3C(=O)N([C@@H](C)CO)C[C@@H]2C)cc1	5	1	·	2	30*	-1
SMILES	GSIS activator	PGC1a acetyl inh	CaV13 FRET inh	Ecoli rRNA inh	DENV2 CPE	ERAP1 HTS inh
CCc1ccccc1NC(=O)c1ccc(OCc2c(C)noc2C)cc1	32	-1	-6	-20*	13	-6
CCC(=O)N1[C@@H]2Cn3c(ccc(-c4ccncc4)c3=O)[C@H]1[C@@H](C(=O)N1CCc3ccccc3C1)[C@@H]2CO	-3	12	·	2	-1	2
COc1ccc(-c2cc(C(=O)N/N=C/c3cc(OC)c(OC)cc3OC)c3ccccc3n2)cc1	-1	45*	-2	22	0	3
Cc1c(NC(=O)c2ccc(-c3ccc([N+](=O)[O-])cc3Cl)o2)c(=O)n(-c2ccccc2)n1C	-5	-13	-4	-22*	2	4
C=CCNC(=S)N/N=C/c1ccc(-c2cc(Cl)ccc2Cl)o1	124*	·	-6	·	·	·
COC(=O)c1c(NC(=O)C(Cl)Cl)sc2c1C(C(=O)OC)CC2 (stereo not given)	-1	·	-3	-14	122*	6
O=[N+]([O-])c1cccc(C=Nc2cc3c(cc2Br)OCCO3)c1	-1	·	-5	5	44*	1
O=C(C[C@@H]1C=C[C@@H](NC(=O)Nc2ccc(C(F)(F)F)cc2)[C@H](CO)O1)NCCN1CCCC1	5	-9	·	0	2	2
CCOc1ccc(NC(=O)COn2nnc3ccc(S(=O)(=O)N4CCOCC4)cc32)cc1	-46	14	-4	-29*	-3	-1
CC(C)NC(=O)Nc1ccc2c(c1)C(=O)N([C@H](C)CO)C[C@H](C)[C@@H](CN(C)C(=O)Nc1ccc3c(c1)OCO3)OCCCC[C@H](C)O2	3	6	·	-2	-2	3
C[C@H](CO)N1C[C@H](C)[C@@H](CN(C)C(=O)Nc2ccc(C(F)(F)F)cc2)OCCCC[C@H](C)Oc2ccc(NS(=O)(=O)c3cccs3)cc2C1=O	4	21	·	-1	94*	-3
Cc1noc(C)c1S(=O)(=O)Nc1ccc2c(c1)C(=O)N([C@@H](C)CO)C[C@@H](C)[C@H](CN(C)C(=O)Nc1ccc3c(c1)OCO3)OCCCC[C@@H](C)O2	5	-5	·	1	3	0
COc1cccc(NC(=O)CNC(=O)c2ccccc2)c1	15	-9	-5	·	·	·
C/C=C/c1ccc2c(c1)O[C@@H](CN(C)C(=O)Nc1ccccc1)[C@H](C)CN([C@H](C)CO)S2(=O)=O	-16	-1	·	-3	28*	-2
CCCN1C[C@@H](C)[C@@H](OC)CN(C)C(=O)c2cc(NS(=O)(=O)c3ccccc3)ccc2OC[C@H]1C	3	2	·	3	-3	·
CCNC(=O)Nc1ccc2c(c1)C(=O)N(C)[C@@H]1CC[C@H](CC(=O)NCc3ccc(F)cc3)O[C@H]1CO2	3	0	·	0	55*	0
CC[C@@H]1CC2=C(C(=O)OC(C)(C)O2)[C@H](c2ccc(F)cc2)O1	45*	-5	-5	2	-11	0
COc1ccc(C(=O)NN2C(=S)N(c3ccc(OC)cc3)C(=O)C2CC(N)=O)cc1 (stereo not given)	1	·	-5	12	9	2
CC(=O)Nn1cnc2c(c1=O)C1(CCCC1)Cc1ccccc1-2	·	5	-5	·	·	·
Nc1nc2ccccc2n1Cc1ccc(Cl)c(Cl)c1	-29	·	10	-53	33*	-3
